# In ChEMBL document CHEMBL1201862, “PubChem BioAssay data set” (2004):
# About 31,000 (8.9%) of roughly 350,000 compounds were called active. Not shown: some 15% with an inconclusive outcome. The calls are words filed in the database; no cut-off is given here. The full list was thinned out, with actives kept by preference.
# Target: T1, Histone-lysine N-methyltransferase EHMT2 (Homo sapiens) (UniProt Q96KQ7)
# T1 sequence (whole entry): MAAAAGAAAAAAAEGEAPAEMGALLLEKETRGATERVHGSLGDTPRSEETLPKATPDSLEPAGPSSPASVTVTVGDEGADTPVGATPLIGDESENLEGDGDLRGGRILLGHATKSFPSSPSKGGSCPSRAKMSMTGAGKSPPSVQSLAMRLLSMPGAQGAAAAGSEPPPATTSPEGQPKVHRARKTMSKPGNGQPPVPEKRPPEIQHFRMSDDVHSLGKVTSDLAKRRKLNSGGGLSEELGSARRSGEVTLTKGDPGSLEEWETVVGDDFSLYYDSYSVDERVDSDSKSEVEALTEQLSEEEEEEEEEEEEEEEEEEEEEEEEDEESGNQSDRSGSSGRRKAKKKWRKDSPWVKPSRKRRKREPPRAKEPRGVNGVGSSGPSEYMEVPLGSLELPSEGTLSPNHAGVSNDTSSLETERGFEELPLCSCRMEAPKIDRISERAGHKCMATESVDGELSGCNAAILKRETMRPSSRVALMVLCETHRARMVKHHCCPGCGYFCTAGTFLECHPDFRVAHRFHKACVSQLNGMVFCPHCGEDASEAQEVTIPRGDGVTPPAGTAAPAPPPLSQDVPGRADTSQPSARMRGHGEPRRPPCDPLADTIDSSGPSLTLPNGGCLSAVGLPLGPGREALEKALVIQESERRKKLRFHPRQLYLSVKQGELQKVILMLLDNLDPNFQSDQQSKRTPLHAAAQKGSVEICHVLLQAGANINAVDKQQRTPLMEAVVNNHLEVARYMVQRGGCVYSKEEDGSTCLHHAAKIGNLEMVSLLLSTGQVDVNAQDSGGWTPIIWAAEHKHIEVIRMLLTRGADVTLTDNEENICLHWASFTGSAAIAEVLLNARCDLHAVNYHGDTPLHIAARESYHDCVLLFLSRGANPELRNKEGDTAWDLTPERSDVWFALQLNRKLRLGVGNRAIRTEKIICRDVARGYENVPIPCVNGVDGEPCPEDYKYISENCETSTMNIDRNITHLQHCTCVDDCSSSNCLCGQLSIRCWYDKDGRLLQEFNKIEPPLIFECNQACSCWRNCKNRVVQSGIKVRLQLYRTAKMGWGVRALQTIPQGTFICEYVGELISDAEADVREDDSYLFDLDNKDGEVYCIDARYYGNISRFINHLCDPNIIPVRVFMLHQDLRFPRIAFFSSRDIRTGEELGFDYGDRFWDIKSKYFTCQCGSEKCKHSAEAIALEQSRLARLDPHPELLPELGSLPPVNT
# Test: qHTS Assay for Inhibitors of Histone Lysine Methyltransferase G9a. [Related pubchem assays (depositor defined):AID504404]
# Type: functional
row,SMILES,Potency
1,Cl[Te]1(Cl)OCCO1,7.94 µM (active)
